# Rows were chosen to be rich in hits. Some 10% of all compounds tested hit in one or more screens of this group.
# NPR1 antag: blocks ANP-stimulated signaling of human Npr1 receptor; P16066; HEK293 hNpr1 GloSensor cGMP, ANP-stimulated luminescence; Potency, µM (series often up to 46.3 µM), inactives show at the highest dose activity change, negative = inhibition, actives largely listed as inhibitors; 76,000 compounds, 1.6% hits; calls by dose curve; note: nearly all actives have a fitted effect of over 60% in size
#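 HEK293 cells stably expressing human Npr1 and cGMP GloSensor pGS-40F, loaded 2 h with 2% GloSensor reagent, given compound 30 min at room temperature. Luminescence read before and 20 min after 0.1 nM hNppA.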
# HEK293 tox: HEK 293 cell cytotoxicity; HEK 293 viability, ATP luminescence (CellTiter-Glo), 48-72 h; 94,000 compounds, 6.6% hits; Potency, µM (doses to about 115 µM), without a hit: top-dose activity change, negative = cytotoxicity, usual class: inhibitors; note: nearly all actives have a fitted effect of over 60% in size
#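 qHTS cytotoxicity; HEK 293, 250 cells/well; compound pinned; 48 or 72 hr, 37 degree Celsius, 5% CO2, 95% humidity; CellTiter-Glo, 10 min RT; luminescence (ATP).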
# 3T3 cytotox: NIH 3T3 cell cytotoxicity; Potency, µM (highest dose often 96.7 µM), for the others: top-dose activity change, negative = cytotoxicity, most hits filed as inhibitors; 94,000 compounds, 4.3% hits; NIH 3T3 viability, CellTiter-Glo ATP luminescence, 48-72 h; note: nearly all actives have a fitted effect of over 55% in size
#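 ATP-dependent luminescence (CellTiter-Glo) served as the viability signal for NIH 3T3 cells treated with compound for 48 or 72 hr at 37 °C.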
# Luciferase inh: blocks purified firefly luciferase enzyme activity. P08659. purified P. pyralis luciferase, luminescence, biochemical. Potency, µM (highest dose often 115 µM), hits mostly inhibitors. 76,000 compounds, 2.5% hits. AID 1347043; note: nearly all actives have a fitted effect of over 65% in size
# Target sequence (P08659 whole entry, looked up): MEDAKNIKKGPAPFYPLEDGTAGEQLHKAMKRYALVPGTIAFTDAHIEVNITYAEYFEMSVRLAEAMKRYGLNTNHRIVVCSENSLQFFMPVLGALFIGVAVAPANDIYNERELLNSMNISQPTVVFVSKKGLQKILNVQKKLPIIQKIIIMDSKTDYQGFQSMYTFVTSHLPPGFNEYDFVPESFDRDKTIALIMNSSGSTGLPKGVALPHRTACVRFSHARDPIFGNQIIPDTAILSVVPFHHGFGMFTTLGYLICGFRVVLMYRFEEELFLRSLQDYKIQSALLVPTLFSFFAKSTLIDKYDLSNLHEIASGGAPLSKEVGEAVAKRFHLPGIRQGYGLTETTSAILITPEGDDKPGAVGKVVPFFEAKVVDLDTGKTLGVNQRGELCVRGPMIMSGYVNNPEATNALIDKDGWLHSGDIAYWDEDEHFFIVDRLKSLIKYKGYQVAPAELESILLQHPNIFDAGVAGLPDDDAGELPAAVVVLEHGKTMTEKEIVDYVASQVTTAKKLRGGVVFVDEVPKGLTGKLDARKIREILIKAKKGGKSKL
#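 Inhibitors were tested against purified firefly luciferase in a biochemical, low-substrate format (both substrates at 10uM) and luminescence measured with a CCD imager.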
# GPT2 inh: inhibitors of human GPT2 alanine aminotransferase. Q8TD30. Potency, µM (titrated, usually from 57.7 µM), inactives show at the top dose activity change, negative = inhibition, actives largely listed as inhibitors. 100,000 compounds, 0.25% hits. Recombinant GPT2, coupled pyruvate oxidase/HRP Amplex Red fluorescence; note: nearly all actives have a fitted effect of over 60% in size
#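 Fluorescence of coupled pyruvate oxidase/HRP/Amplex Red system (50uM Amplex, 30 min, dark) reports pyruvate formed by GPT2. Enzyme reaction: 10ng/uL GPT2, 2mM L-alanine, 250uM a-KG, 30 min room temperature, pH 7.5; 50uM AOA control.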
# * hit, by the source's call; i = inactive; ? = inconclusive; . = not tested or not shown; [ ] = dose if it differs, or a comment. Unless noted, calls come from the whole dose curve; as a rule, active = well fitted curve in the direction sought with a large enough effect; inconclusive = small, poorly fitted or top-dose-only effect, or another doubt; inactive = no such curve, though single readings can be large; an effect the other way counts as inactive or inconclusive. % is set by controls: 0 for no effect and ±100 for the full control effect; potency is the fitted concentration of half-maximal effect.
SMILES,NPR1 antag,HEK293 tox,3T3 cytotox,Luciferase inh,GPT2 inh
O=C(CCC[C@@H]1[C@H]2CCCN3CCC[C@@H](CN1C(=O)c1ccccc1)[C@@H]23)Nc1ccc(F)cc1F,-9%,-11%,-3%,i,i
Cc1cc(C)cc(-c2ccc(CN3CCCC(NC(=O)Cc4ccccn4)C3)cc2)c1 (stereo unspecified),.,?,35µM*,.,-10%
CC1(COc2ccccc2)COc2ccc(C(=O)NCc3ccccc3)cc2N1 (stereo unspecified),-22%[70.6 µM],63µM*,50µM*,i,-1%[88.5 µM]
COc1ccc(-c2cnc3n[nH]c(-c4sccc4C)c3n2)cc1OC,-9%[70.6 µM],63µM*,?,i,2%[88.5 µM]
O=[S+]([O-])(c1cccs1)N1CCN(Cc2ccccc2-c2ccccc2F)CC1,.,?,?,.,0%
COc1cccc(-c2ncc3c(n2)OCCN(c2ccccc2)C3=O)c1OC,-9%[70.6 µM],?,79µM*,?,-9%[88.5 µM]
COc1ccc(-c2cc(C[C@H]3CNCC[C@H]3CC(=O)N3CCN(c4ccccc4)CC3)no2)cc1,-1%,40µM*,25µM*,i,-1%
COc1ccc(CN2C[C@@H](F)[C@@H](OCc3nc4ccc(C)cc4[nH]3)C2)cc1,?,?,?,i,5%[88.5 µM]
COC(=O)c1cccc(NC(=O)C2CCc3sc(C(=O)N(C)C)cc3C2)c1 (stereo unspecified),-5%,45µM*,?,i,-2%
CN1C(=O)[C@@H]2C[C@@H](CN2C2CCC2)Oc2ccccc21,-16%[70.6 µM],89µM*,50µM*,i,i
O=C(NCc1cccc(C(F)(F)F)c1)C1CCCN1Cc1ccc(-c2cncnc2)cc1 (stereo unspecified),.,50µM*,?,.,i
Cc1nn(-c2ccc(C(C)C)cc2)c(C)c1[C@@H]1C=C[C@@H](NC(=O)Nc2ccc(Cl)cc2)C1,-19%,?,?,i,2%
COc1ccc(F)cc1-c1cccc(C(=O)NCCNC(=O)c2ccccc2C)c1,.,?,?,.,1%
CCNc1cc(N2CCC(CCC(=O)N3CCN(c4ncccn4)CC3)CC2)ncn1,?,50µM*,?,i,i
COCCOC(=O)C1=C(C)N=C2SC=C(CC(=O)N3CCCCC3C)N2C1c1ccccc1 (stereo unspecified),-9%,35µM*,-16%,i,1%
N#Cc1ccc(S(=O)(=O)N2CC(n3cc(C(=O)N4CCOCC4)nn3)C2)cc1,.,2%,-15%,.,-9%
CN1CCN(c2cc(=O)c3ccnc(N4CCN(c5ccccn5)CC4)c3o2)CC1,3%[70.6 µM],i,?,i,i
COCC(=O)Nc1ccc2c(c1)CN(Cc1cccc(OC)c1OC)CCO2,.,-23%,-36%,.,i
CC(=O)N1CCN(C(=O)c2ccc3nc(-c4ccccn4)oc3c2)CC1,.,i,-11%,.,i
Cc1ccsc1C(=O)N1CCC2(CC1)C(=O)N(c1cccc(F)c1)C2c1ccccc1 (stereo unspecified),.,25µM*,?,.,-2%
COCCN(C)C(=O)c1ccc2c(c1)C1(CCN(CC3CC3)C1)CN2Cc1ccccc1 (stereo unspecified),0%[70.6 µM],?,?,i,-11%[88.5 µM]
CCOC(=O)[C@H]1C[C@@H]2O[C@H]1[C@H]1CN(C(=O)OC)C[C@H]1[C@@H]2O,.,-25%,?,.,.
CCc1cn[nH]c1C1CCCN(C(=O)c2oc3cc(C)ccc3c2C)C1 (stereo unspecified),-3%,?,45µM*,i,-2%
CC1(c2ccccc2)N(Cc2ccccc2F)C(=O)OC12CCN(C(=O)c1cccc(C#N)c1)CC2 (stereo unspecified),2%,-13%,7.1µM*,i,-13%
CN(C)CCN1CCCN(C(=O)CCc2ccccc2)c2ccccc21,1%,?,-17%,i,-7%
SMILES,NPR1 antag,HEK293 tox,3T3 cytotox,Luciferase inh,GPT2 inh
Cc1ccncc1C(=O)N1CCC(Oc2ccccc2-c2nc(C3CC3)no2)C1 (stereo unspecified),.,?,-15%,.,i
O=C(Nc1ccc(Cl)cc1)N1CCCN(c2ccc3nnc(C4CC4)n3n2)CC1,.,-2%,-26%,.,.
CCc1ccccc1CN1CCC2(Cc3ccccc3CNC2=O)C1 (stereo unspecified),.,79µM*,?,.,i
COC(=O)[C@@H]1Cc2c([nH]c3ccccc23)[C@H]2C[C@H](NCc3cccs3)C[C@@H](c3ccc(F)cc3)N21,1%,28µM*,22µM*,i,-4%
COc1ccc(-c2cc(N3CCCC(NC(=O)c4cccc(OC)c4OC)C3)n[nH]2)cc1 (stereo unspecified),-11%,?,?,?,?
COc1ccc(-c2ccccc2C(=O)N2CCC(NC(=O)Cc3cccc(Cl)c3)CC2)nn1,.,i,-8%,.,.
CCc1cnc(N2CCC(COc3ccc4c(cnn4CCC(=O)O)c3)CC2)nc1,0%[70.6 µM],-6%[172 µM],?,?,-2%[88.5 µM]
CC(C)CCN1CCCC2(CC(Cc3ccccc3)=NO2)C1 (stereo unspecified),9%[70.6 µM],100µM*,-20%[138 µM],i,-2%[88.5 µM]
CC(C)CNC(=O)c1cc(-c2cc(Cl)cc(Cl)c2)c2nncn2n1,.,i,-28%,.,-6%
Cc1ccc(C(=O)NC2CCN(c3cc(-c4ccccc4)[nH]n3)C2)cc1 (stereo unspecified),0%,?,?,i,?
O=C(NCc1ccc(F)c(F)c1)c1ccc2nnc(-c3ccc(F)cc3)n2c1,.,?,?,.,i
CNC(=O)c1cc2cc(-c3c(C)noc3C)nc(-c3ccccc3C)c2o1,0%[70.6 µM],?,11µM*,i,i
CCN1c2cc(C(=O)Nc3ccccc3)ccc2C(=O)N2CCCCCC21 (stereo unspecified),-3%,40µM*,?,i,i
O=C(C[C@@H]1CCNC[C@@H]1Cc1cc(CC2CCCCC2)on1)N1CCC(Cc2ccccc2)CC1,-2%,?,25µM*,i,-2%
CC(=O)NC1(C)CCN(Cc2ccc(-c3ccc4ccccc4c3)cc2)C1 (stereo unspecified),16µM*,28µM*,25µM*,?,4%[88.5 µM]
Cc1ccc2nc(SCCC(=O)N[C@@H]3C[C@@H]4OCC[C@@H]43)cc(C)c2c1,1%,2%,-15%,i,3%
Cn1nc(C(=O)N2CCCN(c3cc(-c4ccc(Cl)cc4)[nH]n3)CC2)c2ccccc21,-27%,40µM*,?,i,?
O=C(C1CCN([S+](=O)([O-])c2cccc(C(F)(F)F)c2)CC1)N1CCC(N2Cc3ccccc3C2=O)CC1,.,?,?,.,i
CC(=O)Nc1ccc(OCC(=O)NC(C)c2ccccc2)nc1 (stereo unspecified),1%,3%,-13%,i,1%
Cc1nn2c(c1-c1cccnc1N1CCOCC1)N(CCCc1ccccc1)CCC2,?,50µM*,?,i,-11%[88.5 µM]
Cn1cccc1C(=O)N1CCC(n2cc(-c3nc(-c4ccccc4)no3)nn2)CC1,-20%,?,?,?,i
Cc1ccc(OCc2nc(C3CCCN3C(=O)NCC(C)C)no2)cc1 (stereo unspecified),.,-12%,-22%,.,i
COc1ccc(CNC(=O)C2CCN(C(=O)c3nnn4c3COC(c3ccc(C)cc3)C4)CC2)cc1 (stereo unspecified),4%,1%,i,i,i
Cc1nn2c(c1-c1ccccc1-c1ccccc1)N(C(=O)Cc1ccc3c(c1)OCO3)CCC2,-30%,?,?,i,?
O=C(c1ccncc1)N1CCCC(CCc2ccc(F)cc2)C1 (stereo unspecified),?,40µM*,?,i,-4%
CN1C[C@@H](NC(=O)Nc2ccccc2)C[C@H]1c1nc(-c2ccc(F)cc2)no1,?,56µM*,?,i,-3%[88.5 µM]
